# Data as given in PubChem BioAssay (NCI).
# “And” between values parts separate entries of the source, which are not always exact repeats. Identical values can stand only once. The panel holds about 83,000 compounds, 20% with a hit somewhere; the sample as a whole holds those more often.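 Plates (96-well) were seeded with cells, treated with compound at one concentration, and incubated for 48 hours before percent growth was determined.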 The source made the active and inactive calls. The calls were made as follows: active = growth percent below 10; inactive = the rest.
# Experiments:
# Test in all cases: NCI-60 one-dose screen, 48 h (100 = growth as untreated, 0 = no growth, -100 = all killed)
# NCI-H23 lung = system: NCI-H23 lung
# NCI-H226 lung = system: NCI-H226 lung
# NCI-H322M lung = system: NCI-H322M lung
# HOP-62 NSCLC = system: HOP-62 NSCLC
# NCI-H460 lung = system: NCI-H460 lung
# HOP-92 NSCLC = system: HOP-92 NSCLC
# NCI-H522 lung = system: NCI-H522 lung
# A549/ATCC NSCLC = system: A549/ATCC NSCLC
# 786-0 renal = system: 786-0 renal
# COLO 205 colon = settings: 10 µM unless noted
# DU-145 prostate = system: DU-145 prostate
# K-562 leukemia = system: K-562 leukemia
# MALME-3M melanoma = system: MALME-3M melanoma
# MDA-MB-231 breast = system: MDA-MB-231 breast
# RXF 393 renal = system: RXF 393 renal
# SF-268 CNS = system: SF-268 CNS
# SF-295 CNS = system: SF-295 CNS
# SF-539 CNS = system: SF-539 CNS
# UACC-257 melanoma = system: UACC-257 melanoma
# M14 melanoma = system: M14 melanoma
smiles,measurement,setting,value
CC(C)(C)c1ccc(O)c(C2CCCCC2)c1,growth,NCI-H23 lung; 10 µM unless noted,98% (inactive)
same,growth,NCI-H226 lung; 10 µM unless noted,104% (inactive)
same,growth,NCI-H322M lung; 10 µM unless noted,105% (inactive)
same,growth,HOP-62 NSCLC; 10 µM unless noted,107% (inactive)
same,growth,NCI-H460 lung; 10 µM unless noted,107% (inactive)
same,growth,HOP-92 NSCLC; 10 µM unless noted,96.6% (inactive)
same,growth,NCI-H522 lung; 10 µM unless noted,83.6% (inactive)
same,growth,A549/ATCC NSCLC; 10 µM unless noted,95.9% (inactive)
same,growth,786-0 renal; 10 µM unless noted,99.8% (inactive)
same,growth,COLO 205 colon,103% (inactive)
same,growth,DU-145 prostate; 10 µM unless noted,102% (inactive)
same,growth,K-562 leukemia; 10 µM unless noted,89.8% (inactive)
same,growth,MALME-3M melanoma; 10 µM unless noted,115% (inactive)
same,growth,MDA-MB-231 breast; 10 µM unless noted,106% (inactive)
same,growth,RXF 393 renal; 10 µM unless noted,90.9% (inactive)
same,growth,SF-268 CNS; 10 µM unless noted,99.4% (inactive)
same,growth,SF-295 CNS; 10 µM unless noted,130% (inactive)
same,growth,SF-539 CNS; 10 µM unless noted,121% (inactive)
same,growth,UACC-257 melanoma; 10 µM unless noted,86.6% (inactive)
same,growth,M14 melanoma; 10 µM unless noted,122% (inactive)
O=C(O)c1c(Cl)c(Cl)c(Cl)c(Cl)c1-c1c2cc(I)c(=O)c(I)c-2oc2c(I)c(O)c(I)cc12,growth,NCI-H23 lung; 10 µM,103% (inactive) and 91.8% (inactive) and 101% (inactive)
same,growth,NCI-H23 lung; 100 µM,-60% (active)
same,growth,NCI-H226 lung; 10 µM,113% (inactive) and 99.1% (inactive) and 94.4% (inactive)
same,growth,NCI-H226 lung; 100 µM,25.9% (inactive)
same,growth,NCI-H322M lung; 10 µM,108% (inactive) and 109% (inactive) and 78.1% (inactive)
same,growth,NCI-H322M lung; 100 µM,36.3% (inactive)
same,growth,HOP-62 NSCLC; 10 µM,108% (inactive) and 104% (inactive) and 125% (inactive)
same,growth,HOP-62 NSCLC; 100 µM,-66.5% (active)
same,growth,NCI-H460 lung; 10 µM,102% (inactive) and 115% (inactive) and 98.1% (inactive)
same,growth,NCI-H460 lung; 100 µM,98.8% (inactive)
same,growth,HOP-92 NSCLC; 10 µM,125% (inactive) and 43.3% (inactive) and -9.83% (active)
same,growth,HOP-92 NSCLC; 100 µM,-22.3% (active)
same,growth,NCI-H522 lung; 10 µM,107% (inactive) and 97.2% (inactive) and 57% (inactive)
same,growth,NCI-H522 lung; 100 µM,-61% (active)
same,growth,A549/ATCC NSCLC; 10 µM,103% (inactive) and 106% (inactive) and 96.4% (inactive)
same,growth,A549/ATCC NSCLC; 100 µM,25.2% (inactive)
same,growth,786-0 renal; 10 µM,109% (inactive) and 115% (inactive) and 112% (inactive)
same,growth,786-0 renal; 100 µM,8.48% (active)
same,growth,DU-145 prostate; 10 µM,93.5% (inactive) and 95.2% (inactive) and 112% (inactive)
same,growth,DU-145 prostate; 100 µM,59% (inactive)
same,growth,K-562 leukemia; 10 µM,112% (inactive) and 113% (inactive) and 92.3% (inactive)
same,growth,K-562 leukemia; 100 µM,-33.1% (active)
same,growth,MALME-3M melanoma; 10 µM,110% (inactive) and 56.4% (inactive)
same,growth,MALME-3M melanoma; 100 µM,-11.9% (active)
same,growth,MDA-MB-231 breast; 10 µM,94.7% (inactive) and 102% (inactive) and 104% (inactive)
same,growth,MDA-MB-231 breast; 100 µM,-39.7% (active)
same,growth,RXF 393 renal; 10 µM,92.5% (inactive) and 90.9% (inactive) and 57.7% (inactive)
same,growth,RXF 393 renal; 100 µM,-78.9% (active)
same,growth,SF-268 CNS; 10 µM,88.2% (inactive) and 78.4% (inactive) and 96.9% (inactive)
same,growth,SF-268 CNS; 100 µM,19.8% (inactive)
same,growth,SF-295 CNS; 10 µM,100% (inactive) and 98.8% (inactive) and 96.3% (inactive)
same,growth,SF-295 CNS; 100 µM,15.3% (inactive)
same,growth,SF-539 CNS; 10 µM,95.4% (inactive) and 96.5% (inactive) and 77.9% (inactive)
same,growth,SF-539 CNS; 100 µM,-67.5% (active)
same,growth,UACC-257 melanoma; 10 µM,115% (inactive) and 117% (inactive) and 90.6% (inactive)
same,growth,UACC-257 melanoma; 100 µM,22.9% (inactive)
same,growth,M14 melanoma; 10 µM,104% (inactive) and 95.6% (inactive) and 119% (inactive)
same,growth,M14 melanoma; 100 µM,69.7% (inactive)
Cn1c2c(c3ccccc31)CCN1C[C@@H]3CCCC[C@H]3C[C@@H]21,growth,NCI-H23 lung; 10 µM unless noted,14.4% (inactive)
same,growth,NCI-H226 lung; 10 µM unless noted,32.3% (inactive)
same,growth,NCI-H322M lung; 10 µM unless noted,6.3% (active)
same,growth,HOP-62 NSCLC; 10 µM unless noted,40.7% (inactive)
same,growth,NCI-H460 lung; 10 µM unless noted,0.684% (active)
same,growth,HOP-92 NSCLC; 10 µM unless noted,33.4% (inactive)
same,growth,NCI-H522 lung; 10 µM unless noted,6.33% (active)
same,growth,A549/ATCC NSCLC; 10 µM unless noted,23.1% (inactive)
same,growth,786-0 renal; 10 µM unless noted,-12.7% (active)
same,growth,COLO 205 colon,-59.2% (active)
same,growth,DU-145 prostate; 10 µM unless noted,-49% (active)
same,growth,K-562 leukemia; 10 µM unless noted,12.9% (inactive)
same,growth,MALME-3M melanoma; 10 µM unless noted,3.28% (active)
same,growth,MDA-MB-231 breast; 10 µM unless noted,28.5% (inactive)
same,growth,RXF 393 renal; 10 µM unless noted,-24.4% (active)
same,growth,SF-268 CNS; 10 µM unless noted,16.1% (inactive)
same,growth,SF-295 CNS; 10 µM unless noted,-30.1% (active)
same,growth,SF-539 CNS; 10 µM unless noted,-1.74% (active)
same,growth,UACC-257 melanoma; 10 µM unless noted,55.4% (inactive)
same,growth,M14 melanoma; 10 µM unless noted,-59.3% (active)
N[C@H](C(=O)O)[C@@H]1CC(Cl)=NO1,growth,NCI-H23 lung; 10 µM unless noted,22.8% [20 µM] (inactive)
same,growth,NCI-H226 lung; 10 µM unless noted,38.1% [20 µM] (inactive)
same,growth,NCI-H322M lung; 10 µM unless noted,37.2% [20 µM] (inactive)
same,growth,HOP-62 NSCLC; 10 µM unless noted,26.1% [20 µM] (inactive)
same,growth,NCI-H460 lung; 10 µM unless noted,7.07% [20 µM] (active)
same,growth,HOP-92 NSCLC; 10 µM unless noted,63.6% [20 µM] (inactive)
same,growth,NCI-H522 lung; 10 µM unless noted,25.4% [20 µM] (inactive)
same,growth,A549/ATCC NSCLC; 10 µM unless noted,19.1% [20 µM] (inactive)
same,growth,786-0 renal; 10 µM unless noted,24.2% [20 µM] (inactive)
same,growth,COLO 205 colon,33.5% [20 µM] (inactive)
same,growth,DU-145 prostate; 10 µM unless noted,37.7% [20 µM] (inactive)
same,growth,K-562 leukemia; 10 µM unless noted,20% [20 µM] (inactive)
same,growth,MALME-3M melanoma; 10 µM unless noted,33.5% [20 µM] (inactive)
same,growth,MDA-MB-231 breast; 10 µM unless noted,43.4% [20 µM] (inactive)
same,growth,RXF 393 renal; 10 µM unless noted,48.7% [20 µM] (inactive)
same,growth,SF-268 CNS; 10 µM unless noted,25.5% [20 µM] (inactive)
same,growth,SF-295 CNS; 10 µM unless noted,31.2% [20 µM] (inactive)
same,growth,SF-539 CNS; 10 µM unless noted,21.4% [20 µM] (inactive)
same,growth,UACC-257 melanoma; 10 µM unless noted,39.1% [20 µM] (inactive)
same,growth,M14 melanoma; 10 µM unless noted,16.9% [20 µM] (inactive)
N#CSCC(=O)c1ccc(Cl)cc1,growth,NCI-H23 lung; 10 µM unless noted,9.41% (active)
same,growth,NCI-H226 lung; 10 µM unless noted,65.8% (inactive)
same,growth,NCI-H322M lung; 10 µM unless noted,71.7% (inactive)
same,growth,HOP-62 NSCLC; 10 µM unless noted,45.1% (inactive)
same,growth,NCI-H460 lung; 10 µM unless noted,33.5% (inactive)
same,growth,HOP-92 NSCLC; 10 µM unless noted,-3.98% (active)
same,growth,NCI-H522 lung; 10 µM unless noted,50.6% (inactive)
same,growth,A549/ATCC NSCLC; 10 µM unless noted,87.1% (inactive)
same,growth,786-0 renal; 10 µM unless noted,22.3% (inactive)
same,growth,COLO 205 colon,90.3% (inactive)
same,growth,DU-145 prostate; 10 µM unless noted,30.2% (inactive)
same,growth,K-562 leukemia; 10 µM unless noted,44.4% (inactive)
same,growth,MALME-3M melanoma; 10 µM unless noted,54.8% (inactive)
same,growth,MDA-MB-231 breast; 10 µM unless noted,34.4% (inactive)
same,growth,RXF 393 renal; 10 µM unless noted,25.6% (inactive)
same,growth,SF-268 CNS; 10 µM unless noted,34.6% (inactive)
same,growth,SF-295 CNS; 10 µM unless noted,49.4% (inactive)
same,growth,SF-539 CNS; 10 µM unless noted,22.2% (inactive)
same,growth,UACC-257 melanoma; 10 µM unless noted,82.3% (inactive)
same,growth,M14 melanoma; 10 µM unless noted,2.91% (active)
COc1ccc(N=N/N=c2\sc3cc(OC)ccc3n2C)cc1,growth,NCI-H23 lung; 10 µM unless noted,79.6% (inactive)
same,growth,NCI-H226 lung; 10 µM unless noted,81.8% (inactive)
same,growth,NCI-H322M lung; 10 µM unless noted,83.9% (inactive)
same,growth,HOP-62 NSCLC; 10 µM unless noted,86.4% (inactive)
same,growth,NCI-H460 lung; 10 µM unless noted,94.9% (inactive)
same,growth,HOP-92 NSCLC; 10 µM unless noted,71.2% (inactive)
same,growth,NCI-H522 lung; 10 µM unless noted,73.8% (inactive)
same,growth,A549/ATCC NSCLC; 10 µM unless noted,69.8% (inactive)
same,growth,786-0 renal; 10 µM unless noted,105% (inactive)
same,growth,COLO 205 colon,92.2% (inactive)
same,growth,DU-145 prostate; 10 µM unless noted,91.8% (inactive)
same,growth,K-562 leukemia; 10 µM unless noted,80.8% (inactive)
same,growth,MALME-3M melanoma; 10 µM unless noted,109% (inactive)
same,growth,MDA-MB-231 breast; 10 µM unless noted,90.5% (inactive)
same,growth,RXF 393 renal; 10 µM unless noted,105% (inactive)
same,growth,SF-268 CNS; 10 µM unless noted,97.6% (inactive)
same,growth,SF-295 CNS; 10 µM unless noted,83.3% (inactive)
same,growth,SF-539 CNS; 10 µM unless noted,99.4% (inactive)
same,growth,UACC-257 melanoma; 10 µM unless noted,80% (inactive)
same,growth,M14 melanoma; 10 µM unless noted,110% (inactive)
